Myeloid diff 2: compounds promoting myeloid differentiation; ER-HoxA9 myeloid progenitors, lysozyme-GFP differentiation, flow cytometry; calls only at 10 µM; actives 1% (n = 360,000); AID 624256;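 active = normalized GFP-positive differentiation at or above the plate's own cutoff, the solvent-only control mean plus 3 SD; inconclusive = no clear call, values can overlap the other calls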;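 also: cells exposed to compound for four days before flow analysis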
H9c2 protect: modulators protecting cardiomyocytes from myocardial damage; H9c2 cardiomyocytes, H2O2 injury protection, ATPLite, 2 h; protection from H2O2 cell death, % at 20 µM; actives 0.63% (n = 360,000);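 active = compounds giving at least 50% protection of heart cells from peroxide-induced death in the single-dose screen, raw or plate-pattern-corrected value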;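 also: 0% = DMSO wells with peroxide and 100% = DMSO wells without peroxide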
DAGLB inhibitor: diacylglycerol lipase beta (human) inhibition | Q8NCG7 | HEK293T DAGLB membrane lysate, EnzChek fluorogenic substrate | inhibition, % at 5.17 µM | actives 0.059% (n = 340,000) | AID 504411; in the data active = inhibition above about 34%;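 also: 0% = enzyme with vehicle and 100% = wells lacking enzyme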
HGIII-sPLA2 inh: Blocks human group III sPLA2 activity; AID 743126; inhibition, % at 12.2 µM; QFRET BODIPY PC-A2 liposome hydrolysis, fluorescence; actives 0.56% (n = 370,000); Q9NZ20;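 active = inhibition above mean plus 3 SD of compounds lying within the high and low control bounds, cut at about 19% in these data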;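 also: 0% = median of test compound wells and 100% = no enzyme DMSO wells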
Target sequence (Q9NZ20 whole entry, looked up): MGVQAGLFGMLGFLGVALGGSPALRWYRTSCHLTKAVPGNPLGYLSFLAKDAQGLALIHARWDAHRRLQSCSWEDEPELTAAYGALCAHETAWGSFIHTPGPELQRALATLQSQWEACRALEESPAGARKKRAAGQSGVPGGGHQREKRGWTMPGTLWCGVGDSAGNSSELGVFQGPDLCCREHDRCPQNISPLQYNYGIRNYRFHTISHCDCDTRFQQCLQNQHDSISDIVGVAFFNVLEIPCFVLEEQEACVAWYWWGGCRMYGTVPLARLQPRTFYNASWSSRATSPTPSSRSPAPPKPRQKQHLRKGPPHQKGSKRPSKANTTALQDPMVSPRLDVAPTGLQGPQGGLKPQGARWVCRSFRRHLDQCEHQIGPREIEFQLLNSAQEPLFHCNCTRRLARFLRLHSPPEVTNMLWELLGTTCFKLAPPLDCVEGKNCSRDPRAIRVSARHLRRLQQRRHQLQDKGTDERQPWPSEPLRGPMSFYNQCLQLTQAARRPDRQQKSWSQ
ABHD5-PLIN5 inh: ABHD5-PLIN5 protein interaction inhibition. Q00G26+Q8WTS1. Split G. princeps luciferase complementation, luminescence, 4 h. inhibition, % at 4 µM. actives 0.78% (n = 360,000). AID 602281;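 active = inhibition above the mean inhibition across every tested compound plus 3 SD, cut at about 22% in these data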;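 also: 0% = DMSO only wells and the 100% control is not disclosed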
Rtt109 Vps75: C. albicans Rtt109 histone acetyltransferase inhibition. Q5AAJ8. purified Rtt109/Vps75, ThioGlo CoA-SH fluorescence, 4 h. inhibition, % at 34.9 µM. actives 0.16% (n = 330,000);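 active = inhibition of at least 50% in every replicate; inconclusive = best replicate reaches 50% inhibition but some replicates fall short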
Starred values were filed as active, the others as inactive; i = inactive; ? = inconclusive; / = not tested or not shown; + = active, no number. An excerpt weighted towards active compounds, which were near 2.9% of everything screened.

SMILES	Myeloid diff 2	H9c2 protect	DAGLB inhibitor	HGIII-sPLA2 inh	ABHD5-PLIN5 inh	Rtt109 Vps75
N#CC1=C(N)n2c(s/c(=C\c3ccco3)c2=O)=C(C#N)C1c1ccco1 (centres undefined)	i	22.6	8.3	-5.8	23.0*	?
Fc1ccc(C2Nc3cccc4cccc(c34)N2)cc1	i	-7.9	-5.1	-1.2	-10.8	3.9
CN(C)C(CNC(=O)c1ccc(C(=O)c2ccccc2)cc1)c1ccccc1 (centres undefined)	i	3.5	1.1	-10.3	1.8	54.2*
COc1ccc(S(=O)(=O)NCc2ccco2)c2ccccc12	i	-9.8	-4.3	-2.8	23.0*	6.8
COc1ccc(CCN(C)CCc2ccc(OC)c(OC)c2)cc1OC	+	5.0	1.9	11.8	2.4	-23.5
CC(=O)N1CCN(S(=O)(=O)c2cccc(C(=O)Nc3ccc4c(c3)OCO4)c2)CC1	i	0.8	-0.5	1.5	11.6	11.6
O=C(Nc1nc2ccccc2[nH]1)c1ccc(F)cc1	i	-21.8	-0.4	-5.2	3.5	-2.8
COc1ccc(NC2CCCCC2NS(=O)(=O)c2ccc(C)cc2)cc1 (centres undefined)	i	-2.0	1.5	9.7	-8.2	-4.5
O=C(O)c1ccc2c(c1)S(=O)(=O)c1cc(N3CCN(c4cnccn4)CC3)ccc1C2=O	i	50.2*	6.0	-1.1	6.7	/
COc1ccc(-c2oc3c(OC)c(OC)c(OC)c(O)c3c(=O)c2OC)cc1OC	i	72.0*	2.0	-14.4	6.9	0.8
C=CCNC(=O)CSCc1ccc(Br)cc1	+	-3.7	-2.0	8.1	-3.8	-11.9
CCCn1c(SCC(=O)Nc2cccc(F)c2)nc(O)cc1=O	i	-0.3	1.1	-4.1	-9.9	-5.7
Cc1ccccc1-n1c(=O)cc(N2CC(C)OC(C)C2)[nH]c1=O (centres undefined)	i	-3.7	-2.3	0.9	22.7*	-1.4
COc1ccccc1N(CC(O)Cn1ccnc1C)S(=O)(=O)c1ccc(C)cc1 (centres undefined)	i	-3.5	0.7	5.8	7.4	12.5
C[C@]12c3[nH]c4cc(-c5ccco5)ccc4c3CCN1C(=O)[C@@H](CC(=O)NCCN1CCOCC1)C[C@@H]2C(=O)N1CCOCC1	+	1.4	-0.4	-0.8	5.2	-1.2
Cc1cc(C)nc(Sc2nc(Cl)nc(N(c3ccccc3)c3ccccc3)n2)n1	i	0.3	-3.4	14.0	-13.5	78.7*
NC(=O)c1cc([N+](=O)[O-])ccc1NCc1ccc(C(=O)O)cc1	i	0.3	2.0	-6.2	3.0	13.0
O=C(O)c1cccc(-c2ccc(/C=N/Nc3ccc([N+](=O)[O-])cc3)o2)c1	i	4.3	-6.7	-39.5	11.3	7.4
NNC(=O)c1oc2nc(-c3cccs3)cc(-c3ccco3)c2c1N	+	42.4	-8.6	-0.3	-13.6	3.6
COc1ccc(/C(O)=C/c2nc3ccccc3n(-c3ccccc3)c2=O)cc1	+	-5.8	-4.2	4.9	-4.2	-35.6
COc1ccc(NS(=O)(=O)c2cc(NC(=O)c3cc(=O)c4ccccc4o3)ccc2OC)cc1	i	42.1	-0.7	0.5	7.0	-16.7
O=c1c2c(-c3ccccc3)csc2ncn1/N=C/c1c2ccccc2cc2ccccc12	i	7.5	-8.2	9.5	-6.8	1.4
CSc1ncc(CN2CCCC(C(=O)Nc3ccc(-c4ccco4)cc3)C2)cn1 (centres undefined)	i	-0.7	1.6	-17.9	35.0*	0.3
COc1ccc(S(=O)(=O)N(CC(=O)NCc2cccnc2)Cc2ccccc2)cc1	i	7.1	0.0	7.0	-0.9	7.8
COc1ccccc1-c1cc(NC(C)=O)c2ncc(-c3ccc(S(C)(=O)=O)cc3)n2c1	i	14.2	/	2.3	1.9	/
O=C(CSc1cccc(C(F)(F)F)c1)NC(=O)NCc1ccco1	i	-2.6	2.4	-4.6	6.6	/
O=c1[nH]nc(CNc2ccc(O)cc2)c2ccccc12	i	87.3*	5.1	-7.2	-4.9	-0.1
CCCCn1c(NC(=O)c2ccccc2Cl)c(C#N)c2nc3ccccc3nc21	+	-34.6	17.0	-42.6	-51.7	6.3

Screening data (PubChem)
